{
  "source": "PubChem BioAssay (NCATS)",
  "note": "Inconclusive results are not listed. A number with no mark means an inactive call. Calls of active or inactive are those of the source. Calls follow the shape of the dose curve; as a rule, active = well fitted cell-killing curve with a large enough effect; inconclusive = small, poorly fitted or top-dose-only effect; inactive = flat fitted curve, though single readings scatter. % is scaled to controls: 0 for no effect and ±100 for the full control effect; potency is read from the fitted curve at half-maximal effect.",
  "data": [
    {"assay": "Viability qHTS for inhibitors of the SERCaMP assay screened against the NCATS CANVASS Library (AID 1347400); also: nearly all actives have a fitted effect of over 70% in size", "settings": "SH-SY5Y SERCaMP cells viability, CellTiter-Glo, 48 h; series mostly up to 92.2 µM; activity change, negative = cytotoxicity: at the top concentration", "from_the_text": "Natural products and their derivatives continue to be wellsprings of nascent therapeutic potential. However, many laboratories have limited resources for biological evaluation, leaving their previously isolated or synthesized compounds largely or completely untested. To address this issue, the Canvass library of natural products was assembled (https://tripod.nih.gov/canvass), in collaboration with academic and industry researchers, for quantitative high-throughput screening (qHTS) across a diverse set of cell-based and biochemical assays. The pure (>85% purity by liquid chromatography/mass spectrometry [LC/MS]) Canvass library of 346 natural products were submitted by 45 academic laboratories and companies around the world. We collected pure natural products to circumvent deconvolution and structure elucidation due to time and resource limitations. The library was formatted into 1536-well plates and evaluated in 50 qHTS (in an 11-pnt concentration series) bioassays with broad scope of disease-relevant mechanisms. The resulting data set from 50 different assays was then systematically analyzed to identify overall trends and specific natural products with interesting biological activities. Reported herein are the results of each individual qHTS and their corresponding assay protocol. Cytotoxic compounds are expected to interfere with the SERCaMP assay, and these are identified using a CellTiter-Glo viability assay. National Center for Advancing Translational Sciences (NCATS), Rockville, MD National Institute of Health (NIH), Bethesda, Maryland\nSERCaMP Viability assay protocol: 1. In a white-solid bottom 1536-well tissue culture plate (Corning 7494), 5 uL of SH-SY5Y-GLuc SERCaMP MJH297 derived cells were dispensed using a Multidrop Combi (Thermo Fisher Scientific) at a final concentration of 1000 cells / well. 2. The assay plates were incubated for 4 hours at 37C, 5% CO2, 95% humidity. 3. […] of compounds (in DMSO; columns 5-48), and positive control Bortezomib (1 mM; 1:2 dilution; 16-points; n = 2; column 2, rows 1-32) were pin transferred into the assay plates using the Kalypsis pin tool (Wako USA) equipped with a 1536-well pin heads. This yields a final concentration range of 0.0001 - 4.6 uM for the Bortezomib and 0.001 - 77 uM for the compounds. 4. The assay plates were incubated for 48 hours at 37C, 5% CO2, 95% humidity. 5. After incubation, 3 uL of CellTiterGlo reagent (Promega) was dispensed into each wells. 6. The plates were centrifuged for 15 seconds at 1000 rpm. 7. Luminescence signal was obtained via the ViewLux plate reader (Perkin Elmer) using the clear emission filter and 1x binning, 2 seconds exposure settings.", "values": [
      {"smiles": "CC(=O)N[C@H]1CCN2CCC[C@H]12", "activity change, negative = cytotoxicity": "-8.03% [at 206 µM]"},
      {"smiles": "CCCCC[C@@H]1OC(=O)[C@@H](C)N(C)C(=O)[C@H](CCCCC)OC(=O)C(C)N(C)C(=O)[C@H](CCCCC)OC(=O)[C@@H](C)N(C)C(=O)[C@H](CCCCC)OC(=O)C(C)N(C)C1=O", "note": "(some centres undefined)", "Potency": "38.1 µM (active)"},
      {"smiles": "C[C@@H]1CC[C@@H](c2ccoc2)N2C[C@@]3(CC[C@@H]12)CS[C@@]1(CC[C@H]2[C@H](C)CC[C@@H](c4ccoc4)N2[C@@H]1O)C3", "Potency": "13.5 µM (active)"},
      {"smiles": "CNCCc1c[nH]c2ccccc12", "activity change, negative = cytotoxicity": "0.259%"},
      {"smiles": "CN(C)Cc1c[nH]c2ccccc12", "activity change, negative = cytotoxicity": "-2.66%"},
      {"smiles": "O=C(c1ccccc1O)c1[nH]c(Cl)c(Cl)c1-n1c(C(=O)c2ccccc2O)cc(Cl)c1Cl", "Potency": "19.1 µM (active)"},
      {"smiles": "C/C=C1/CN2CC[C@]34C(=Nc5ccccc53)[C@@H]2C[C@@H]1[C@H]4C(=O)OC", "activity change, negative = cytotoxicity": "0.452% [at 183 µM]"},
      {"smiles": "CNCCc1ccc(O)cc1", "activity change, negative = cytotoxicity": "-1.48%"},
      {"smiles": "CCC(=O)CCCCC[C@@H]1NC(=O)[C@H]2CCCCN2C(=O)[C@H]([C@@H](C)CC)NC(=O)[C@H](Cc2cn(OC)c3ccccc23)NC1=O", "Potency": "3.81 µM (active)"},
      {"smiles": "CO[C@H](c1ccccc1)[C@H]1NC(=O)C(C)NC(=O)C(C[C@@H](C)CO)N(C)C(=O)[C@@H](C(O)c2cn(C(C)(C)C3CO3)c3ccccc23)NC(=O)C(C(C)C=C(C)C)NC(=O)C(CC(C)C)N(C)C(=O)C(C(C)C)NC1=O", "note": "(some centres undefined)", "activity change, negative = cytotoxicity": "1.72% [at 55.1 µM]"},
      {"smiles": "CN1C(=O)[C@]23CC4C(C)(C)[C@@]5(C[C@@]41CN2CC[C@@]3(C)O)C(=O)Nc1c5ccc2c1OC=CC(C)(C)O2", "note": "(some centres undefined)", "activity change, negative = cytotoxicity": "-5.18%"},
      {"smiles": "CCC[C@H]1CC[C@H]2[C@H](C)CCC[C@H]2N1", "activity change, negative = cytotoxicity": "3.68%"},
      {"smiles": "CC=C1CN(C=O)[C@H]2C[C@@H]1[C@@H](C(=O)OC)[C@@]13CCOC21Nc1ccccc13", "note": "(some centres undefined)", "activity change, negative = cytotoxicity": "-9.33%"},
      {"smiles": "CO[C@@H](/C=C/CC/C=C/C(=O)O)[C@@H](O)[C@H](C)/C=C(\\C)[C@@H](O)[C@H](C)C(=O)CCCC1CC(=O)NC(=O)C1", "activity change, negative = cytotoxicity": "8.3%"},
      {"smiles": "COc1ccc2c(c1)[nH]c1c(C)nccc12", "Potency": "27.8 µM (active)"},
      {"smiles": "COC(=O)C1=C2Nc3ccccc3[C@@]23CCN2CC(C(C)=O)C1C[C@H]23", "note": "(some centres undefined)", "activity change, negative = cytotoxicity": "4.48%"},
      {"smiles": "CCN1C[C@]2(C)CC[C@@H](O)[C@]34C1[C@H](C[C@H]23)C12CCC(CC14)[C@](O)(CO)[C@H]2O", "note": "(some centres undefined)", "activity change, negative = cytotoxicity": "-3.09%"},
      {"smiles": "CCN1C[C@]2(C)CC[C@H](O)[C@]34C1C(C[C@H]23)[C@@]12CC[C@H](CC14)[C@](O)(COC(=O)c1ccc(OC)c(OC)c1)[C@H]2O", "note": "(some centres undefined)", "activity change, negative = cytotoxicity": "-23%"},
      {"smiles": "COc1ccc(C23Oc4cc(OC)cc(OC)c4[C@](O)([C@H](c4ccccc4)C2C(=O)NCCCCNC(=O)c2ccccc2)[C@@H]3O)cc1", "note": "(some centres undefined)", "activity change, negative = cytotoxicity": "14.2%"},
      {"smiles": "CC[N@@+]1([O-])C[C@]2(C)CC[C@@H](O)[C@@]34C5C[C@H]6CC[C@@]5(C(C[C@H]23)C41)[C@H](O)[C@@]6(O)CO", "note": "(some centres undefined)", "activity change, negative = cytotoxicity": "4.14%"},
      {"smiles": "CC[C@@H]1CN2CC[C@@]3(O)C(=Nc4cccc(OC)c43)[C@@H]2C[C@@H]1/C(=C\\OC)C(=O)OC", "activity change, negative = cytotoxicity": "-2.72%"},
      {"smiles": "CNCCc1ccccc1", "activity change, negative = cytotoxicity": "-0.762%"},
      {"smiles": "c1ccc2c3c([nH]c2c1)CNCC3", "activity change, negative = cytotoxicity": "-1.01%"},
      {"smiles": "CC1=CC(=O)C2=C(C)C[C@H](O)[C@@H]3[C@H](OC(=O)[C@@H]3C)[C@@H]12", "activity change, negative = cytotoxicity": "0.3%"},
      {"smiles": "C[C@]12CC(O)C3[C@@H](CCC4C[C@@H](O)CC[C@@]43CO)[C@@]1(O)CCC2C1=CC(=O)OC1", "note": "(some centres undefined)", "activity change, negative = cytotoxicity": "5.26%"},
      {"smiles": "CO[C@@H](/C=C/CC/C=C/C(=O)O)[C@@H](O)[C@H](C)[C@@H](O)/C(C)=C/[C@H](C)C(=O)CCCC1CC(=O)NC(=O)C1", "activity change, negative = cytotoxicity": "13.5%"},
      {"smiles": "NCCc1ccccc1", "activity change, negative = cytotoxicity": "10.9%"},
      {"smiles": "CCCC[C@@H]1CC[C@H]2CCCC(CCC)N12", "note": "(some centres undefined)", "activity change, negative = cytotoxicity": "-8.19%"},
      {"smiles": "CC1=CC2CC[C@@H]3[C@@H](C)C[C@H](C)[C@@H](C1)N23", "note": "(some centres undefined)", "activity change, negative = cytotoxicity": "14.4%"}
    ]}
  ]
}
